Screening data from PubChem.
PAFAH2 FP inh – PAFAH2 (human) inhibition; recombinant PAFAH2, FP-rhodamine activity probe, fluorescence polarization; inhibition, % at 3.39 µM; 340,000 tested, 0.99% active; AID 492956;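 active = inhibition above the mean over all tested compounds plus 3 SD, cut at about 30% in these data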;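 note: inhibitors block probe labeling of enzyme so polarization drops; 0% = enzyme with DMSO and 100% = wells lacking PAFAH2 protein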
PAFAH1B2 inh – PAFAH1B2 (human) inhibition | P68402 | recombinant PAFAH1B2, FP-rhodamine activity probe, fluorescence polarization | inhibition, % at 3.39 µM | 340,000 tested, 1.2% active;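 active = inhibition above the mean of all tested compounds plus 3 SD, cut at about 24% in these data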;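 note: 0% = enzyme with DMSO and 100% = wells lacking PAFAH1B2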
PAFAH1B3 inh – inhibitors of human PAFAH1B3. Q15102. recombinant PAFAH1B3, FP-rhodamine probe, fluorescence polarization. inhibition, % at 3.39 µM. 340,000 tested, 0.28% active;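 active = inhibition above the screen-wide average of all tested compounds plus 3 SD, cut at about 25% in these data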;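 note: 0% = enzyme with DMSO only and 100% = wells lacking PAFAH1B3 protein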
Fam108B inh – blocks mouse Fam108B hydrolase in RBBP9 counter-screen. recombinant Fam108B, FP-Rh probe fluorescence polarization. 300,000 tested, 0.33% active. inhibition, % at 9.51 µM. AID 1947;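 active = inhibition above the screen mean inhibition plus 3 SD, computed separately per campaign, cut at about 18% in these data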;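 note: inhibitors lower polarization as less probe binds the enzyme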
pPAFAH inh – inhibitors of human plasma PAF acetylhydrolase (pPAFAH); inhibition, % at 3.39 µM; 330,000 tested, 1.5% active; Q13093; recombinant pPAFAH, FP-rhodamine probe fluorescence polarization; AID 463082;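 active = inhibition above the mean inhibition across the screen plus 3 SD, cut at about 25% in these data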;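 note: inhibitors block binding of the rhodamine activity-based probe so polarization drops; 0% = enzyme with DMSO and 100% = wells lacking pPAFAH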
Target sequence (Q13093 whole entry, looked up): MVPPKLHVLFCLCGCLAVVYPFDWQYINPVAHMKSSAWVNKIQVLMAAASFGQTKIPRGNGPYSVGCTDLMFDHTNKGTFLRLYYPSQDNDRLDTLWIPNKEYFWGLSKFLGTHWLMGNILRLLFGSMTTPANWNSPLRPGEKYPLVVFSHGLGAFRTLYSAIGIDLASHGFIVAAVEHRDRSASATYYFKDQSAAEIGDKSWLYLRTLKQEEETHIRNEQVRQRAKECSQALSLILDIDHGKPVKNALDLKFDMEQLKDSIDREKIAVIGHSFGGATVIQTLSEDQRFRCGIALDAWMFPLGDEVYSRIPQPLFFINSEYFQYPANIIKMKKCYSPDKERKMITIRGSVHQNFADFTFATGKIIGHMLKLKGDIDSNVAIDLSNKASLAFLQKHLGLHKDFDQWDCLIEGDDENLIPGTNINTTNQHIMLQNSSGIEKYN
PME-1 primary – PME-1 (human) inhibition. recombinant PME-1, FP-Rh probe fluorescence polarization. inhibition, % at 5.9 µM. Q9Y570. AID 2130. 320,000 tested, 0.53% active;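 active = inhibition above the campaign mean of all compounds plus 3 SD, cut at about 26% in these data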;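 note: competitive labeling of PME-1 active site by serine hydrolase directed probe; 0% = PME-1 with DMSO and 100% = wells lacking PME-1 enzyme; inhibitors block probe labeling so polarization falls and inhibition rises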
pPAFAH confirm – confirmation of human plasma PAF acetylhydrolase (pPAFAH) inhibitors; recombinant pPAFAH, FP-Rh probe fluorescence polarization; inhibition, % at 3.39 µM; 2,300 tested, 72% active; AID 463230; shares compounds with pPAFAH inh;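 active = mean inhibition of the triplicate above the hit cutoff set for the earlier primary screen, cut at about 25% in these data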;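 note: 0% = enzyme with DMSO and 100% = wells lacking pPAFAH enzyme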
* marks the source's active call; other numbers are inactive results; . = not tested or not shown. In the library only some 2.8% were active in any assay of this set; here they are far more common.

SMILES	PAFAH2 FP inh	PAFAH1B2 inh	PAFAH1B3 inh	Fam108B inh	pPAFAH inh	PME-1 primary	pPAFAH confirm
CCOc1ccc(OCCC(=O)OCC(=O)Nc2ccc(N3CCOCC3)cc2)cc1	-15	-7	11	6	35*	3	23
Nc1ccc(Oc2ccc3nc(-c4ccccc4)c(-c4ccccc4)nc3c2)cc1	-1	10	-2	8	-2	4	.
COc1ccc(COC(=O)Nc2cn(C)nc2C(F)(F)F)cc1	2	2	0	-2	3	3	.
CC(CCC(C)C(C)(C)C)[C@@H]1CC[C@H]2C3C[C@H](OS(O)(=S)=S)[C@H]4C[C@H](OS(O)(=S)=S)[C@@H](OS(O)(=S)=S)C[C@]4(C)[C@H]3CC[C@]12C (some centres undefined) (tested in a mixture with another compound)	-33	-7	-18	.	36*	.	23
CNc1ccccc(-c2ccc3cc4c(cc3n2)OCO4)c1=O	4	-3	2	1	84*	2	0
Cc1ccc(OCC(=O)N2CCC(C)CC2)c([N+](=O)[O-])n1	-1	5	4	.	2	3	.
O=C(Cc1ccc(Nc2nc3ccc(Br)cc3[nH]2)cc1)NCCc1cccs1	12	12	20	14	19	24	.
O=C(CCN1C(=O)/C(=C/c2ccco2)SC1=S)Nc1ccc(O)cc1C(=O)O	15	3	12	.	.	.	.
Cc1ccc(C2=NN(CCC#N)C(=O)CO2)cc1	1	-2	15	-2	2	-4	.
O=C(CCN1C(=O)/C(=C\c2ccco2)SC1=S)Nc1ccc(C(=O)O)c(O)c1	16	1	11	9	49*	-33	15
CN1CCN(CCCN2c3ccccc3Sc3ccc(Cl)cc32)CC1	5	1	8	6	45*	14	42*
Cc1ccc(C(=O)OCC(=O)NCc2ccc(F)cc2)o1	27	-6	1	.	3	-3	.
COc1ccc(CCNC(=S)N2CCN(S(=O)(=O)c3ccccc3)CC2)cc1	-1	2	4	5	3	12	.
Cc1cc(C)c(S(=O)(=O)N2CCN(C(=O)C3COc4ccccc4O3)CC2)c(C)c1 (centres undefined)	-1	4	13	.	2	11	.
COc1cccc(CC(=O)Nc2ccc(S(=O)(=O)N3CCCCC3)cc2)c1	4	0	3	.	-1	.	.
Cc1ccc(C2=Nc3ccccc3SC(c3cccc([N+](=O)[O-])c3)C2)cc1 (centres undefined)	4	2	6	-6	4	-5	.
O=C(O)CCN1C(=O)/C(=C\c2cccc(Oc3ccccc3)c2)SC1=S	12	28*	9	2	36*	19	17
OCCN1CCN(CCCN2c3ccccc3Sc3ccc(C(F)(F)F)cc32)CC1	-3	6	13	2	40*	5	38*
CCc1ccccc1OCC(=O)Nc1cc(S(=O)(=O)N(CC)CC)ccc1N1CCOCC1	-11	-1	-1	.	49*	12	10
COC(=O)c1ccc(Cn2nc(-c3ccc(C)cc3)ccc2=O)cc1	2	4	-2	-4	-5	1	.
Cc1ccc(CNC(=O)c2ccc3c(=O)[nH]c4c(C(=O)NCC5CCCO5)sc(=S)n4c3c2)cc1 (centres undefined)	31*	30*	34*	17	38*	16	75*
O=C1NC(=Nc2ccc(O)cc2)S/C1=C\C=C\c1ccco1	8	1	10	17	53*	17	14
Nc1ccc2nc(-c3cccc(-c4nc5ccc(N)cc5[nH]4)n3)[nH]c2c1	13	32*	30*	13	35*	-20	54*
COc1c(O)c(O)c2oc(-c3ccccc3)cc(=O)c2c1OC	0	4	11	0	19	7	.
COC(CNc1ccc([N+](=O)[O-])c(NCC(OC)OC)c1C#N)OC	0	6	6	1	3	-1	.
SMILES	PAFAH2 FP inh	PAFAH1B2 inh	PAFAH1B3 inh	Fam108B inh	pPAFAH inh	PME-1 primary	pPAFAH confirm
O=[N+]([O-])c1ccc(N=Nc2c(Cl)cc(O)cc2Cl)cc1	15	15	16	17	46*	24	39*
COc1ccccc1/C=C1\SC(=S)N(CCC(=O)Nc2ccc(C(=O)O)c(O)c2)C1=O	-1	8	6	0	18	-19	.
O=C(COC(=O)c1n[nH]c2ccccc12)NC(=O)NC1CCCCC1	4	2	7	-1	-3	-22	.
Cn1ccc2cc(NC(=O)Nc3cccnc3)ccc21	-16	5	20	4	37*	12	7
O=C(Cn1cc(C(F)(F)F)ccc1=O)N1CCc2ccccc21	6	5	-1	.	1	.	.
CC1CCCC(C)N1/N=C/c1ccc(O)c(O)c1 (centres undefined)	5	4	13	3	45*	3	11
Cc1cc(-c2ccccc2)n(-c2ccc(C(=O)N3CCN(c4ncccn4)CC3)cc2)n1	-3	-2	8	-2	36*	-3	22
O=C(NC1CCCC1)c1ccc2nc(-c3ccco3)c(-c3ccco3)nc2c1	38*	16	14	18	68*	10	34*
O=C(CCOc1ccccc1)Nc1ccnn1C1CCN(Cc2ccc(CO)o2)CC1	6	4	0	4	43*	4	7
O=C(Oc1ccc(OC(=O)C2CCC2)cc1)C1CCC1	3	3	1	10	42*	-2	-3
N=C1/C(=C\c2ccc(OC(=O)c3ccccc3Cl)cc2)C(=O)N=C2SC(N3CCOCC3)=NN12	8	5	16	1	36*	5	33*
NNC(=S)Nc1cccc(-c2n[nH]c(=S)o2)c1	12	5	21	4	39*	16	7
C[C@H](CO)N1C[C@H](C)[C@@H](CN(C)C(=O)Nc2ccc(C(F)(F)F)cc2)Oc2ccc(NS(=O)(=O)c3cn(C)cn3)cc2C1=O	8	-1	1	.	7	.	.
Cc1nn(C)cc1C(=O)Nc1ccc2c(c1)OCCO2	-4	6	-6	-1	-11	-2	.
COCC(=O)OCC(=O)Nc1ccccc1-c1ccccc1	5	6	2	-2	2	5	.
c1coc(-c2nc3ccccc3nc2-c2ccco2)c1	40*	23	26*	15	44*	8	11
O=C(Nc1nc(-c2ccco2)c(-c2ccco2)s1)c1c(F)cccc1Cl	24	0	8	.	48*	-2	16
CCOC(=O)C1CCN(Cc2ccc(OCc3ccccc3)c(OC)c2)CC1	1	1	9	3	72*	-2	-1
